From PubChem BioAssay AID720706 (Broad Institute, 2013)
Among all 350,000 compounds or so, about 5,500 (1.6%) were called active.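 The calls were made as follows: active = significant combined selectivity score with lowered wild-type GFP, culture density cut under 30%, mutant RFP and density less affected; inactive = any of these conditions unmet.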 The list comes from a sample in which actives are over-represented; it also holds similar structures and randomly drawn compounds.

assay: reduced GFP signal of wild-type E. coli, primary screen, bacterial rRNA inhibitor project, GFP/RFP fluorescence, OD600, single point (AID 720706); details: E. coli WT GFP vs humanized-ribosome RFP mutants, 24 h; GFP signal change (wild-type ribosome): stronger effect = lower value, DMSO median 0, no signal -100; OD600 change: measured here: OD600 growth, DMSO median 0, no signal -100; RFP signal change: measured here: RFP humanized mutant strains, DMSO median 0, no signal -100, concentration not given here

Row | Structure (SMILES) | GFP signal change (wild-type ribosome) | OD600 change [%] | RFP signal change [%]
1 | C[C@@H]1CN(C)C(=O)c2cc([N+](=O)[O-])ccc2O[C@@H]1CN(C)C(=O)OC(C)(C)C | -2.71% (inactive) | 7.21 | -0.0835
2 | CCOc1ccc(N2C(=O)Nc3ccccc3C2(O)C(=O)NCc2ccco2)cc1 (stereo not given) | 2.27% (inactive) | 2.6 | 0.0175
3 | Cc1ccc(O)c(NC(=S)NC(=O)COc2ccc(Br)cc2)c1 | -23.6% (active) | -13.5 | 6.14
4 | C[C@@H]1CN([C@@H](C)CO)C(=O)c2cc(NS(=O)(=O)c3ccccc3)ccc2O[C@@H]1CN(C)Cc1ccc(C(=O)Nc2ccccc2N)cc1 | -20.2% (active) | -5.29 | 5.46
5 | Cc1noc(C)c1S(=O)(=O)Nc1ccc2c(c1)CC(=O)N([C@@H](C)CO)C[C@H](C)[C@H](CN(C)C(=O)Nc1cccc3ccccc13)O2 | -2.17% (inactive) | -1.79 | 1.2
6 | CCC(=O)N1[C@@H](CO)[C@@H](c2ccccc2)C12CN(C(=O)Cc1ccccc1)C2 | 2.16% (inactive) | 3.77 | -0.755
7 | COc1ccccc1N1CCN(C(=O)c2cc3c(-c4ccc(Cl)cc4)nn(C)c3s2)CC1 | 0.925% (inactive) | 11.2 | 2.25
8 | O=C(OCC(=O)c1cccs1)c1ccc([N+](=O)[O-])o1 | 9.6% (inactive) | 5.51 | 1.76
9 | CNC[C@H]1OCCCC[C@H](C)Oc2ccc(NC(=O)Nc3ccc(C(F)(F)F)cc3)cc2C(=O)N([C@H](C)CO)C[C@@H]1C | -45.6% (inactive) | -74.3 | -0.5
10 | O=C(C[C@@H]1CC[C@@H](NC(=O)Nc2ccc(F)cc2)[C@H](CO)O1)NCCN1CCCC1 | 0.52% (inactive) | 4.7 | -1.57
11 | C[C@H]1CN(C)C(=O)c2cc(N(C)C)ccc2O[C@H]1CN(C)C(=O)OC(C)(C)C | -3.1% (inactive) | -2.56 | 0.88
12 | Cc1cccc(OCCC(=O)Nc2ccccc2C(N)=O)c1 | -0.179% (inactive) | -10.5 | 0.55
13 | Cc1ccc(S(=O)(=O)N2CC(O)C[C@H]2C(=O)OCC(=O)Nc2ccc(N3CCOCC3)cc2)cc1C (stereo not given in full) | 4.3% (inactive) | 7.03 | 2.94
14 | COc1ccc(NC(=O)N(C)C[C@H]2OCCCC[C@H](C)Oc3ccc(NC(=O)NC4CCCCC4)cc3C(=O)N([C@@H](C)CO)C[C@@H]2C)cc1 | 1.21% (inactive) | 2.03 | 2.63
15 | CCOc1cc(C=NNC(=O)CCCC(=O)NN=Cc2ccc(O)c(OCC)c2)ccc1O | 4.33% (inactive) | -0.6 | 2.51
16 | CCN(CC)CCNC(=O)c1ccc(NC(=O)c2c(F)cccc2Cl)cc1 | 7.17% (inactive) | -3.78 | -0.531
17 | O=C1NCCOCc2cn(nn2)CC[C@@H]1Cc1ccccc1 | 4.08% (inactive) | 6.55 | -0.105
18 | CCOC(=O)c1c(CC(C)C)csc1/N=C/C1=C(O)CCCC1=O | -13.2% (inactive) | -8.82 | 21.8
19 | Cc1ccc(S(=O)(=O)N(C)C[C@@H]2Oc3ccc(NS(=O)(=O)c4cccs4)cc3C(=O)N([C@@H](C)CO)C[C@H]2C)cc1 | -5.79% (inactive) | -10.9 | 1.46
20 | Cc1ccccc1-n1nnnc1SCCCC(=O)c1ccc(F)cc1 | -23.1% (active) | -14.2 | -2.44

Row | Structure (SMILES) | GFP signal change (wild-type ribosome) | OD600 change [%] | RFP signal change [%]
21 | COCC#Cc1cnc2c(c1)C(=O)N([C@H](C)CO)C[C@@H](C)[C@@H](CN(C)Cc1ccccc1F)O2 | 4.01% (inactive) | 9.71 | -0.92
22 | COc1cc(/C=C/C(=O)OCC(=O)c2ccccc2)cc(OC)c1OC | -32.8% (inactive) | -28.1 | -5.92
23 | COc1ccc(-n2cc(CNC3CCOCC3)c(-c3cccc(F)c3)n2)cc1 | -30.4% (active) | -24.4 | -1.67
24 | COc1ccc2oc(C(=O)NCc3ccco3)c(C)c2c1 | -31.1% (active) | -11.6 | 2.2
25 | CS(=O)(=O)N(CC(=O)N1CCc2ccccc2C1)c1ccc(Br)cc1 | -22.4% (active) | -11 | 0.676
26 | CCCNC(=O)C[C@H]1CC[C@H]2[C@@H](COC[C@H](O)CN2C(=O)Nc2c(C)noc2C)O1 | -3% (inactive) | 7.33 | -4.75
27 | CCN(CC)C(=O)c1nc[nH]c1C(=O)N(C)Cc1ccccc1 | 31.5% (inactive) | 17.4 | 2.93
28 | O=C(C[C@@H]1CC[C@@H]2[C@H](COC[C@H](O)CN2S(=O)(=O)c2ccc(F)cc2)O1)NCc1ccc(Cl)c(Cl)c1 | -20.8% (inactive) | -43.9 | 0.781
29 | COc1cccc(N2C(=O)CN(Cc3ccccc3)C2=S)c1 | -8.56% (inactive) | -0.07 | 3.96
30 | Cc1cccc(NC(=O)c2nc(S(=O)(=O)Cc3ccccc3)ncc2Cl)c1 | -14.7% (active) | 11 | -6.12
31 | CCCN(C)C[C@@H]1OCCCC[C@@H](C)Oc2ccc(NC(=O)CCCN(C)C)cc2C(=O)N([C@H](C)CO)C[C@@H]1C | -2.58% (inactive) | 6.85 | -0.525
32 | COc1ccc(CN(C)C[C@@H]2Oc3ccc(NS(=O)(=O)c4cn(C)cn4)cc3C(=O)N([C@@H](C)CO)C[C@H]2C)cc1 | -0.89% (inactive) | 10.2 | -0.875
33 | O=C(OCC(=O)c1c[nH]c2ccccc12)c1cccc(O)c1 | -42.8% (inactive) | -45.1 | -14.1
34 | C[C@@H]1CN([C@@H](C)CO)S(=O)(=O)c2ccc(C#C[C@@H](C)O)cc2O[C@@H]1CN(C)CC1CC1 | 1.29% (inactive) | -4.39 | -1.26
35 | CC(CC(=O)N1CCN(S(=O)(=O)c2ccccc2)CC1)n1cncn1 (stereo not given) | 5.03% (inactive) | 0.845 | -1.68
36 | O=C(/C=C/c1ccc2c(c1)OCCO2)c1ccc(O)cc1 | -19.8% (active) | -11.6 | 6.75
37 | CCOc1ccc(C(C)=O)cc1COC(=O)c1cnc(Cl)c(Cl)c1 | 4.75% (inactive) | 3.34 | -2.34
38 | O=C(NCC[C@H]1CC[C@@H](NC(=O)c2cnccn2)[C@H](CO)O1)Nc1ccc(Cl)cc1 | -40.4% (inactive) | -66.2 | 9.29
39 | CCCN1[C@H](C(=O)N[C@H](C)c2ccccc2)[C@@H](CO)[C@@H]2Cn3c(ccc(-c4ccccc4)c3=O)[C@@H]21 | -1.92% (inactive) | -37.1 | 14.2
40 | C[C@H]1CN([C@@H](C)CO)C(=O)Cc2cc(NC(=O)C3CC3)ccc2O[C@H]1CN(C)S(=O)(=O)c1ccc(Cl)cc1 | -2.58% (inactive) | -5.07 | 2.87

Row | Structure (SMILES) | GFP signal change (wild-type ribosome) | OD600 change [%] | RFP signal change [%]
41 | O=C(c1ccccn1)N1CC(=O)N2[C@H](CO)[C@H](c3ccc(C#CCc4ccccc4)cc3)[C@H]2C1 | 1.93% (inactive) | -4.41 | -3.49
42 | CN1C(=O)c2cc(NC(=O)C3CCC3)ccc2OC[C@@H]2O[C@@H](CC(=O)NCCc3ccncc3)CC[C@H]21 | 5.03% (inactive) | 10.1 | -1.17
43 | CC(=O)Nc1ccc2c(c1)CC(=O)N(C)C[C@H](C)[C@H](CN(C)S(C)(=O)=O)O2 | 0.68% (inactive) | 1.91 | 0.168
44 | COc1cccc(-c2coc3cc4oc(=O)c(CC(=O)O)c(C)c4cc23)c1 | -25.9% (inactive) | -55.2 | -6.38
45 | C[C@@H](NC(=O)C[C@@H]1CC[C@H]2[C@@H](COC[C@@H](O)CN2C(=O)Nc2cccc(F)c2)O1)c1ccccc1 | -11.5% (inactive) | -6.23 | 5.17
46 | Cc1nn(-c2ccccc2)c(C)c1/C=C/C(=O)OC(C)C(N)=O (stereo not given) | 0.439% (inactive) | -2.9 | -0.31
47 | N#C[C@@H]1[C@H](c2ccccc2)[C@H](CO)N1C(=O)CN1CCOCC1 | 13.7% (inactive) | 21.2 | 0.395
48 | O=[N+]([O-])c1cc(C(F)(F)F)ccc1NCCc1ccncc1 | 1.68% (inactive) | 6.66 | -1.21
49 | COc1ccc(SSc2ccc(OC)cc2C(=O)O)c(C(=O)O)c1 | 11.9% (inactive) | 11.8 | -2.19
50 | COc1ccc(-c2cc(C(=O)N3CCN(Cc4ccc5c(c4)OCO5)CC3)on2)cc1OC | -30.2% (active) | -22.1 | 4.69
51 | C=CCOc1ccc(/C=C2\SC(=S)N(CCC(=O)O)C2=O)cc1 | -32.4% (active) | -18.9 | -4.79
52 | N#CC1=C(N)Oc2n[nH]c(CSc3ccccc3)c2C12C(=O)Nc1ccccc12 (stereo not given) | -4.64% (inactive) | -0.706 | 2.2
53 | S=C(NNC(=S)NC1CC2C=CC1C2)NC1CC2C=CC1C2 (stereo not given) | -47.5% (active) | -15.1 | -13.4
54 | Cc1n[nH]c(=O)nc1N/N=C/c1cccs1 | 12.5% (inactive) | -10.6 | 3.52
55 | COc1cccc(CNC(=O)[C@@H]2[C@@H](CO)[C@@H]3Cn4c(ccc(-c5ccncc5)c4=O)[C@H]2N3C(C)=O)c1 | 2.73% (inactive) | -2.66 | -0.658
56 | COc1ccc(CN2CCCCN3[C@H](C2)[C@H](c2ccc(-c4ccc(OC)cc4)cc2)[C@@H]3CO)cc1 | 0.651% (inactive) | 2.56 | 3.41
57 | CC(=O)C12CC(C)=C(C)CC1CC1C3CCC4=CC(=O)CCC4(C)C3CCC12C (stereo not given) | -17.6% (active) | 7.85 | 5.44
58 | O=C(O)c1ccccc1-c1ccccc1C(=O)NCCc1ccccc1 | 7.6% (inactive) | 2.74 | 2.49
59 | COc1ccc(CNC(=O)CN(Cc2ccccc2Cl)C(=O)c2csnn2)cc1 | 6.12% (inactive) | 13.2 | 1.92
60 | COc1ccc2c3c([nH]c2c1)[C@H](CO)N(C(=O)C1CCC1)CC31CCN(Cc2cccc(F)c2)CC1 | -1.74% (inactive) | -5.93 | 3.15
